In ChEMBL document CHEMBL1961873, “Compounds: GSK PKIS; Assays: Nanosyn kinase panel” (2012):

Experiments:
[1] = biological target: MAP/microtubule affinity-regulating kinase 3 (Homo sapiens) (UniProt P27448); details: at 1 µM;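 also: reported values are averaged percent inhibition of MARK3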
[2] = biological target: T1, MAP/microtubule affinity-regulating kinase 4 (Homo sapiens) (UniProt Q96L34); details: at 0.1 µM
T1 sequence (whole entry): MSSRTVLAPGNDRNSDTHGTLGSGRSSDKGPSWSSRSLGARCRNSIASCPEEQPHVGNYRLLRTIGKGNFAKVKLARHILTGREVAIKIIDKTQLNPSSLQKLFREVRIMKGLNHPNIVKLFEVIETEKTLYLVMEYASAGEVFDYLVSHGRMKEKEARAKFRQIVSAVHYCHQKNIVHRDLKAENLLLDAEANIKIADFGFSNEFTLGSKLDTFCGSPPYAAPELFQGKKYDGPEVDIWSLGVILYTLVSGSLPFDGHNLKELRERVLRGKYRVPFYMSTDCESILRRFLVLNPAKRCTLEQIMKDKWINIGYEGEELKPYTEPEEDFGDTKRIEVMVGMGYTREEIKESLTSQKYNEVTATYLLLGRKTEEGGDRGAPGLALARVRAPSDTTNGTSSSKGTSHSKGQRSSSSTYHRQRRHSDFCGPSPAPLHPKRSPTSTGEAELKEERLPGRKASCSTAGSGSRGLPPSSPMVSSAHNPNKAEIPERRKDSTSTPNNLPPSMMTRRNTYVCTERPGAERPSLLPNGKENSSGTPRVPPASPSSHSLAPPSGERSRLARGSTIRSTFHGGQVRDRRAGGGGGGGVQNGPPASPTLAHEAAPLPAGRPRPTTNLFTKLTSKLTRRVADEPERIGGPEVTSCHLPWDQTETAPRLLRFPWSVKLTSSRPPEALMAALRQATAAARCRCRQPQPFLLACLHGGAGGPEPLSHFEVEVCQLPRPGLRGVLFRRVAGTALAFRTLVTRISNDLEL

[3] = biological target: T1, MAP/microtubule affinity-regulating kinase 4 (Homo sapiens); details: at 1 µM
[4] = biological target: Maternal embryonic leucine zipper kinase (Homo sapiens) (UniProt Q14680); details: at 0.1 µM
[5] = biological target: Maternal embryonic leucine zipper kinase (Homo sapiens) (UniProt Q14680); details: at 1 µM
[6] = biological target: MAP kinase-interacting serine/threonine-protein kinase 1 (Homo sapiens) (UniProt Q9BUB5); details: at 0.1 µM
[7] = biological target: MAP kinase-interacting serine/threonine-protein kinase 1 (Homo sapiens) (UniProt Q9BUB5); details: at 1 µM
[8] = biological target: MAP kinase-interacting serine/threonine-protein kinase 2 (Homo sapiens) (UniProt Q9HBH9); details: at 0.1 µM
[9] = biological target: MAP kinase-interacting serine/threonine-protein kinase 2 (Homo sapiens) (UniProt Q9HBH9); details: at 1 µM
[10] = biological target: Serine/threonine-protein kinase MARK2 (Homo sapiens) (UniProt Q7KZI7); details: at 0.1 µM;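 also: mean percent inhibition of PAR-1Balpha kinase activity, reported from the GSK PKIS screen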
Chain of Serine/threonine-protein kinase MARK2 (Homo sapiens) (Q7KZI7 whole entry): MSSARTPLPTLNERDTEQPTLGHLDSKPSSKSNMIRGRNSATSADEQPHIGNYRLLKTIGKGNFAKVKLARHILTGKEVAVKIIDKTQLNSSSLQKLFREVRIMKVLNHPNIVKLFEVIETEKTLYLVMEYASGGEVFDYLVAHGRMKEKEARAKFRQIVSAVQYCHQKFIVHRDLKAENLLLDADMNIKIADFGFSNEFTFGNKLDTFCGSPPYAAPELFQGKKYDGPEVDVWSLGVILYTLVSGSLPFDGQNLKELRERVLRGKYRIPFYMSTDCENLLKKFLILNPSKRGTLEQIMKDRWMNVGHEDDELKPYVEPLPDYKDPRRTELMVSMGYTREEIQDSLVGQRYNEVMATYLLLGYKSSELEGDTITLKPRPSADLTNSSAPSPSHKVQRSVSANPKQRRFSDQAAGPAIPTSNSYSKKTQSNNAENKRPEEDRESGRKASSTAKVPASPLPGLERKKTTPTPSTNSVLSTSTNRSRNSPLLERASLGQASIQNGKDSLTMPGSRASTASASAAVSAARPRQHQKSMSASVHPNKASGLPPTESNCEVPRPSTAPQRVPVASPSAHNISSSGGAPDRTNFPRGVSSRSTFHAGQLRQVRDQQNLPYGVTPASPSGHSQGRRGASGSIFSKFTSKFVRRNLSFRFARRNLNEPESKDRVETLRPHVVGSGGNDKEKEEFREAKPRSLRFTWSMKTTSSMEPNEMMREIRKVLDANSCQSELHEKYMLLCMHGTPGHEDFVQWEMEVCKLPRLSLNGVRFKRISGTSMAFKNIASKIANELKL

Chain of Maternal embryonic leucine zipper kinase (Homo sapiens) (Q14680 whole entry, looked up): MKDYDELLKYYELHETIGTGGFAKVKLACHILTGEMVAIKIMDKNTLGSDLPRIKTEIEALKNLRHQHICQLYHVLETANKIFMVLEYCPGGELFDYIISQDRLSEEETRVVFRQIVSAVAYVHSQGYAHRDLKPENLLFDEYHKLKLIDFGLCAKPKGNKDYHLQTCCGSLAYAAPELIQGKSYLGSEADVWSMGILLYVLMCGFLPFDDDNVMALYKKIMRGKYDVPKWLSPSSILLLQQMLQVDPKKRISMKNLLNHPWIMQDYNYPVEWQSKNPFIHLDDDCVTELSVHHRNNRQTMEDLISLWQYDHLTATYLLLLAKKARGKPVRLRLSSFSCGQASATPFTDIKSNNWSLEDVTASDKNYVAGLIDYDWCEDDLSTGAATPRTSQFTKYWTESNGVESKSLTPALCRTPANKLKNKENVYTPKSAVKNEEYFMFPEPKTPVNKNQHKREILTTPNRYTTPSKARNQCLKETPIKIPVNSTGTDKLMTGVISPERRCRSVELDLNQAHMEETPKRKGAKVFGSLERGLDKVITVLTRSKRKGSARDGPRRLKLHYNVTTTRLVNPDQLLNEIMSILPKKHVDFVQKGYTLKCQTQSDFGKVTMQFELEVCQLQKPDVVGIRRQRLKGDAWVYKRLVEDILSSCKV
Chain of MAP kinase-interacting serine/threonine-protein kinase 1 (Homo sapiens) (Q9BUB5 whole entry, looked up): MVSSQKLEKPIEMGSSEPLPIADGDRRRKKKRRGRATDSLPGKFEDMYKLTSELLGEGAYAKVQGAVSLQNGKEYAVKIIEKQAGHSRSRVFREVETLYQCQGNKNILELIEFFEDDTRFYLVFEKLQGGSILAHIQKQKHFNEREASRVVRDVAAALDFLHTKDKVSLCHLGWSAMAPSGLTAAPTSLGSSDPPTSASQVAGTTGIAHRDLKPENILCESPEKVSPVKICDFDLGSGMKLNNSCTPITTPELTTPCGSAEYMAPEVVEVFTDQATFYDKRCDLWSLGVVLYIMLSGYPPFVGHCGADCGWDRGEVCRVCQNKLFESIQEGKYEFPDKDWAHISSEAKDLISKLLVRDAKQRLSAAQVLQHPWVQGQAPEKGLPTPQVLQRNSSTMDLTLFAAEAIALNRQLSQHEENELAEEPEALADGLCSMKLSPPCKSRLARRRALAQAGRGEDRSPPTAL
Chain of MAP kinase-interacting serine/threonine-protein kinase 2 (Homo sapiens) (Q9HBH9 whole entry, looked up): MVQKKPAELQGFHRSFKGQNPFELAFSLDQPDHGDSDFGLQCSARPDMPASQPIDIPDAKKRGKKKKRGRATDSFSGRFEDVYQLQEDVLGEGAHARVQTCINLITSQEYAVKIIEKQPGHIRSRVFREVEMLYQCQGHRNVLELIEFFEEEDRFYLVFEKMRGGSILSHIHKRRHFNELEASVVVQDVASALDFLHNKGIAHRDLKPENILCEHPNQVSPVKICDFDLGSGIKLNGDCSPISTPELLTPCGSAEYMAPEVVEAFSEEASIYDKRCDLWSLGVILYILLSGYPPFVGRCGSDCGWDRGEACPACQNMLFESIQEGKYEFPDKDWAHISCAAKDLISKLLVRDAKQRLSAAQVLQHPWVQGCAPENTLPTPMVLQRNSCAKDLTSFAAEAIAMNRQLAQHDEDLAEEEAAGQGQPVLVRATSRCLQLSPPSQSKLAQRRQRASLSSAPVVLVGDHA
Chain of MAP/microtubule affinity-regulating kinase 3 (Homo sapiens) (P27448 whole entry, looked up): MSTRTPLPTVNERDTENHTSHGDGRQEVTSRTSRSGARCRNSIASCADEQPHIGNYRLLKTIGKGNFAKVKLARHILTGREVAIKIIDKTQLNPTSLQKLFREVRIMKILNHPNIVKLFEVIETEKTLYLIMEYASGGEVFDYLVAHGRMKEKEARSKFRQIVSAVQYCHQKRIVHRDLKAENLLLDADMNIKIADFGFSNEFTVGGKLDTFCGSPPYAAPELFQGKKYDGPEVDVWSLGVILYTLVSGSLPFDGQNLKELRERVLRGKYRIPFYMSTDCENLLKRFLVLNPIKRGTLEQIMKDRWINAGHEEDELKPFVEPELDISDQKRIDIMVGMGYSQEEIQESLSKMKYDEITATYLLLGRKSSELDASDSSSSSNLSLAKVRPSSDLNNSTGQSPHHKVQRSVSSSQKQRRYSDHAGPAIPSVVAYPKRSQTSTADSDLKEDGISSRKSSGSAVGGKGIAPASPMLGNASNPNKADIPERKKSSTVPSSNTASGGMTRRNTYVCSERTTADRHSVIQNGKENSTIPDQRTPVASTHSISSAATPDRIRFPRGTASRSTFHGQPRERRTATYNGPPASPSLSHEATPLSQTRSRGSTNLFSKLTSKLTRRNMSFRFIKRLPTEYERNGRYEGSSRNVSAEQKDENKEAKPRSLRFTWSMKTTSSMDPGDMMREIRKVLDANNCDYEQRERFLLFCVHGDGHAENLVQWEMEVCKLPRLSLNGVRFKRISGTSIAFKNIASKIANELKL

| Structure (SMILES) | inhibition [1] [%] | inhibition [2] [%] | inhibition [3] [%] | inhibition [4] [%] | inhibition [5] [%] | inhibition [6] [%] | inhibition [7] [%] | inhibition [8] [%] | inhibition [9] [%] | inhibition [10] [%] |
| --- | --- | --- | --- | --- | --- | --- | --- | --- | --- | --- |
| CCn1c(-c2nonc2N)nc2ccc(F)cc21 | 3.73 | 2.45 | 1.33 | 1.93 | 8.51 | 3.42 | 9.46 | 2.9 | 9.38 | 2.57 |
| O=C1Nc2ccc(-c3cccnc3)cc2C1=Cc1cc(Br)c(O)c(Br)c1 | 6.43 | 1.85 | 3.53 | 3.77 | 10.4 | 2.71 | 12.7 | 6.02 | 36 | 1.17 |
| O=S(=O)(CCOCc1ccc(-c2ccc3ncnc(Nc4ccc(OCc5cccc(F)c5)c(Cl)c4)c3c2)o1)c1ccccc1 | 1.33 | 1.36 | 3.69 | 3.07 | 7.12 | 1.49 | 4.07 | -0.55 | 4.88 | -0.42 |
| O=C(Nc1ccc(Oc2ccc3[nH]c(NC(=O)c4ccco4)nc3c2)cc1)Nc1cc(C(F)(F)F)ccc1F | -0.23 | 0.1 | 2.11 | 0.54 | 8.57 | 3.42 | 28.4 | 2.04 | 37.3 | -0.8 |
| CCS(=O)(=O)c1ccc(OC)c(Nc2nccc(N(C)c3ccc4c(C)n[nH]c4c3)n2)c1 | 3.79 | 2.78 | 3.51 | 3.25 | 6.92 | 3.05 | 3.58 | 0.35 | 3.48 | 0.55 |
| N#Cc1c(NC(=O)c2ccccc2F)sc2c1CCCC2 | 3.09 | 1.13 | 3.48 | -3.26 | -2.77 | -0.78 | -0.18 | -0.06 | 2.26 | -0.36 |
| FC(F)(F)c1ccc(-c2nn3ncccc3c2-c2ccnc(Nc3ccc4c(c3)OCCO4)n2)cc1 | 11.2 | 4.98 | 6.4 | -0.41 | -0.13 | 6.66 | 10.9 | 6.24 | 9.7 | 6.43 |
| CS(=O)(=O)CCNCc1nc(-c2ccc3ncnc(Nc4ccc(OCc5cccc(C(F)(F)F)c5)cc4)c3c2)cs1 | 1.92 | -0.17 | 1.58 | 0.45 | 2.55 | 3.67 | 7.54 | 0.84 | 6.94 | 0.22 |
| NS(=O)(=O)c1ccc(Nc2cc(-c3cccc(O)c3)n[nH]2)cc1 | 32.5 | 3.4 | 9.85 | 4.37 | 7.45 | 3.01 | 7.14 | 0.45 | 5.79 | 1.86 |
| Cc1ccc(O)cc1Nc1ccnc2ccc(S(C)(=O)=O)cc12 | 4.85 | 2.23 | 1.71 | 4.23 | 9.23 | 3.85 | 12.2 | 1.97 | 9.18 | 2.65 |
| CS(=O)(=O)Nc1cccc(-c2ccc3c(NC(=O)C4CC4)n[nH]c3c2)c1 | 6.61 | 1.87 | 3.42 | 0.93 | 4.3 | 2.34 | 13.5 | 0.41 | 3.39 | -1.45 |
| CCOc1nccc2c1nc(-c1nonc1N)n2CC | 9.66 | 1.03 | 5.45 | 3.16 | 5.63 | 3.48 | 9.35 | 3.06 | 6.16 | 1.34 |
| CC(C)c1ccc(Nc2nccc(-c3cnn4ncccc34)n2)cc1 | 3.95 | 0.24 | 2.61 | 5.96 | 26.3 | 3.64 | 11.8 | 2.64 | 15.2 | -1.19 |
| CN(C)C(=O)O[C@H]1CN[C@H](C#Cc2cc3ncnc(Nc4ccc(OCc5cccc(F)c5)c(Cl)c4)c3s2)C1 | 3.81 | 1.04 | 1.72 | 1.5 | 4.17 | 2.31 | 6.43 | 1.15 | 6.67 | 0.94 |
| Cc1ccc(NC(=O)CC2CC2)cc1-c1ccc(C(=O)NCC2CC2)cc1 | 1.71 | 1 | -0.01 | 4.17 | 2.02 | 2.59 | 7.07 | 1.63 | 5.54 | -1.05 |
| CN1CCN(C(=O)c2ccc(NC(=O)Nc3ccc(N(C)c4ccnc(Nc5ccc(CS(C)(=O)=O)cc5)n4)cc3)cc2)CC1 | 20.3 | 2.48 | 17.1 | 0.8 | 13.2 | 2.8 | 13.1 | 5.75 | 33.8 | 0.98 |
| Cc1cc(-c2ccccn2)cc(C)c1/C=C/c1cncc(-c2nn[nH]n2)c1 | 7.09 | 2.52 | 3.91 | 4.28 | 9.19 | 2.08 | 3.07 | 0.76 | 2.73 | 1.02 |
